# Compound activity: PubChem, several laboratories
# In the library only some 3.8% were active in any assay of this set; here they are far more common.
# ERb coact inh – inhibitors of ERβ-SRC1 coactivator interaction, primary screen, biochemical, TR-FRET, ERβ LBD, SRC-1 peptide; AID 633, 2007; 86,000 tested, 1.3% active; TR-FRET ER-beta LBD / SRC1-Cy5 peptide binding; receptor agonist-loaded with 1 µM estradiol; inhibition, % at 25.6 µM;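 active means compounds whose percent inhibition of the receptor-coactivator binding signal exceeds about 50% in the single-dose screen, limit read from the data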;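 further: 0% = receptor plus peptide wells without compound and 100% = peptide-only wells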
# Smad3 inh – Smad3/FoxH1 peptide binding inhibitors, primary screen, biochemical, TR-FRET; Mothers against decapentaplegic homolog 3 (Homo sapiens), P84022; TR-FRET Smad3/Dy647-FoxH1 peptide binding, europium anti-His; inhibition, % at 25 µM; 88,000 tested, 0.29% active; AID 630, 2007;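 active means compounds that reduce the energy-transfer binding signal between the protein and its labelled peptide by more than half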;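 further: 0% = Smad3 plus labelled peptide maximal FRET and 100% = peptide-only background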
# Target sequence (P84022 whole entry, looked up): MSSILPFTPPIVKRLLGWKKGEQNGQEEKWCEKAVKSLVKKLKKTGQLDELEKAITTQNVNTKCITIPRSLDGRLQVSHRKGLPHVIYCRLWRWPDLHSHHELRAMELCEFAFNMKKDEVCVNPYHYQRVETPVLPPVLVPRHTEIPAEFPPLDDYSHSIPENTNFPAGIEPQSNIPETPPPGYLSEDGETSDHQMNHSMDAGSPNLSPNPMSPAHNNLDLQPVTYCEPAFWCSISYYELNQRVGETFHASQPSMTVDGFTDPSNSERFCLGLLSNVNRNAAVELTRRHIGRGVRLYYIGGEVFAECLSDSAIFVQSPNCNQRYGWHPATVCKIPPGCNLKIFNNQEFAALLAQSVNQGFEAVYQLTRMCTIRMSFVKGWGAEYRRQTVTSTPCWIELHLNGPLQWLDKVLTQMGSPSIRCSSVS
# Calb biofilm kill – clotrimazole potentiators killing Candida biofilms, primary screen, with clotrimazole, Alamar Blue; C. albicans biofilm + clotrimazole; inhibition, % at 6 µM; 85,000 tested, 0.14% active; AID 834, 2007;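 active means inhibition above 20%; inactive means inhibition below 20%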;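 further: preformed 24 hr biofilms exposed to compound for 48 hr; 0% = biofilm without compound and 100% = blank killed by clotrimazole plus chlorhexidine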
# ERa coact inh – ERα–SRC-1 coactivator interaction inhibitors, primary screen, biochemical, TR-FRET, ERα LBD, estradiol-bound; TR-FRET ER-alpha LBD / SRC-1 peptide; Estrogen receptor (Homo sapiens), P03372; AID 629, 2007; 86,000 tested, 1.7% active; inhibition, % at 25.6 µM; in the data active means inhibition above about 50%;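 further: 0% = receptor plus peptide control and 100% = peptide only without receptor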
# ERa coact pot – enhancers of ERα–SRC-1 coactivator binding, primary screen, biochemical, TR-FRET, ERα LBD, low estradiol | TR-FRET ERalpha-LBD/SRC-Cy5 coactivator binding, 2 h; 100 = basal binding, no effect | coactivator binding (% of control), % at 25.6 µM | 86,000 tested, 1.3% active; in the data active means activity above about 200%;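 further: binding measured in presence of low estradiol as agonist stimulus; 0% = peptide alone without receptor and 100% = receptor with peptide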
# MT1-MMP txn act – MT1-MMP promoter reporter activation – cell-based, luciferase luminescence, primary screen | HT1080 MT1-MMP promoter luciferase reporter, overnight; stronger effect = higher value | activation factor at 10 µM | 86,000 tested, 0.16% active | AID 750, 2007;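 active means activation factor of at least 2 for MT1-MMP transcription at 10 µM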
# Starred values were filed as active, the others as inactive; . = not tested or not shown; ! = not confirmed by another sample; [ ] = remark or other dose.
SMILES,ERb coact inh,Smad3 inh,Calb biofilm kill,ERa coact inh,ERa coact pot,MT1-MMP txn act
Cc1nc2cccc([N+](=O)[O-])c2n1CCCN(C)C,.,-6.5,.,.,.,.
Cc1ccc(-c2cc(C(=O)Nc3ccccc3C)c3ccccc3n2)o1,56.2*[fluorescence artefact?],9.7,5.3,78.0*[fluorescence artefact?],65.6,1.3
COc1ccc2[nH]c3nc(SC(C)C)nnc3c2c1,18.0,-2.9,0.4,20.0,95.8,0.2
COC(=O)[C@@]1(Cc2ccc(OC)cc2)[C@H]2c3cc(C(=O)N(C)C)n(Cc4cc(F)c(F)c(F)c4)c3C[C@H]2CN1C(=O)c1ccccc1,.,.,.,.,.,1.2
N#C/C(=N\Nc1ccc(Cl)cc1)C(=N)N1CCCCC1,11.7,-5.8,3.6,-2.8,44.3,1.2
Cn1cnc([N+](=O)[O-])c1Sc1nc(N)nc2c1ncn2[C@@H]1C[C@H](O)[C@@H](CO)O1,.,7.6,.,.,.,.
COc1ccc(-c2n[nH]c(C)c2-c2ccc(Cl)cc2)c(O)c1,-4.3,-4.3,0.5,6.2,63.9,1.1
CC1(C(=O)NCCN2CCOCC2)C=CC2(CCCCC2)N1C(=O)c1ccccc1 (configuration not stated),.,.,.,.,.,1
Cc1cc(Cc2cc(C)cc(C(C)(C)C)c2O)c(O)c(Cc2cc(C)cc(C(C)(C)C)c2O)c1,.,34.1,.,.,.,.
Cc1ccnc(Nc2nc(-c3c(C)nc4sccn34)cs2)c1,-2.7,-4.3,-4.7,41.1,90.0,1.3
CCn1c(SCC(=O)N2CCN(c3ccc(Cl)cc3)CC2)nc2ccccc2c1=O,-8.7,-7.2,4.3,4.0,107.2,1.4
O=C(CSC1=NCCN1)c1ccccc1,.,12.6,.,.,.,.
CSc1nc(SCC(=O)NCc2ccco2)c2c3c(sc2n1)CN(C)CC3,35.4,10.5,7.6,51.9*[fluorescence artefact?],58.1,1
O=C(NCc1ccco1)c1cc2ccccc2c(=O)o1,47.4,3.5,1.6,57.1*,67.3,1.7
CN1C(=O)C(O)(C2OC(C)(C)CCC2=O)c2ccccc21 (configuration not stated),4.9,10.4,-0.8,-3.1,114.0,1.2
COc1ccc(OC)c2sc(NC(=O)c3ccc(Br)s3)nc12,70.0*[fluorescence artefact?],-31.3,7.4,81.9*[fluorescence artefact?],126.5,1.1
O=c1[nH]c2ccc(Cl)cc2c(-c2ccccc2)c1CN1CCOCC1,0.3,9.2,7.7,-0.4,86.8,1.2
c1ccc2nc3c(nc2c1)c1ccccc1n3CCN1CCOCC1,3.1,-14.5,2.1,-3.6,121.7,1.2
O=c1[nH]c2ccc(Cl)cc2c(-c2ccccc2)c1N1CCOCC1,22.9,3.1,-7.6,18.1,357.2*[fluorescence artefact?],1.2
COc1ccc(-c2cc3nc(-c4ccccc4)cc(N4CCC5(CC4)OCCO5)n3n2)cc1,21.2,21.4,5.5,-7.2,267.1*[fluorescence artefact?],1.3
CCc1ccccc1NS(=O)(=O)c1ccc(SC)cc1,3.0,-2.3,-0.5,66.3*[fluorescence artefact?],36.1,1.1
CCc1ccccc1NC(=O)c1cc2ncc(Br)cn2n1,54.2*,12.6,7.2,60.0*[fluorescence artefact?],80.7,1.1
CN1C(=O)C2(N=c3ccccc3=N2)c2ccccc21,91.1*[fluorescence artefact?],0.8,2.3,-3.5,141.8,1.2
CCn1c(SCC(=O)N2CCOCC2)nc2oc3c(Cl)cc(Cl)cc3c(=O)c2c1=O,51.9*,3.4,3.1,65.2*[fluorescence artefact?],64.4,1.1
Cc1cc(C)cc(OCC(=O)Nc2ccc(F)cc2)c1,-9.0,-0.5,11.8,9.3,79.1,0.9
SMILES,ERb coact inh,Smad3 inh,Calb biofilm kill,ERa coact inh,ERa coact pot,MT1-MMP txn act
c1ccc(-c2cn3c(n2)SCC3)cc1,-0.9,3.8,0.3,-8.0,103.2,1.5
CCOC(=O)C1=C(C)OC(N)=C(C#N)C1c1ccoc1 (configuration not stated),2.3,5.0,1.5,3.6,106.3,1.2
COC(=O)[C@@]1(C)C=C[C@@H](Cc2ccccc2)N1C,.,.,.,.,.,1
Cc1cc2oc(=O)cc(COC(=O)c3n[nH]c4ccccc34)c2cc1C,21.3,-1.3,5.0,24.3,337.9*,1.2
COc1ccc2[nH]c(=O)c(-c3noc(-c4ccccc4)n3)cc2c1,61.0*[fluorescence artefact?],10.6,-2.8,69.1*[fluorescence artefact?],188.0,1.2
Cn1nc(-c2ccc(C(=O)Nc3cccc(Cl)c3)cc2)c2ccccc2c1=O,8.8,-112.1,2.6,15.1,260.5*,1
C/C(N[O-])=C(\C)[N+]([O-])=[Rh][Cl].CC(=N\[O-])/C(C)=N/[O-].NC(N)=[SH+],.,-2.1,.,.,.,.
Cc1cccc(OCC(=O)Nc2cccc(-c3nnc(-c4ccccc4)o3)c2)c1C,44.3,-4.3,4.9,71.5*[fluorescence artefact?],124.3,1
Cc1cccc(Nc2nn3c(=O)c4ccccc4nc3s2)c1,57.9*[fluorescence artefact?],-18.2,-2.2,66.0*[fluorescence artefact?],221.0*[fluorescence artefact?],1.6
CS(=O)(=O)N1CCN(c2ccccc2NC(=O)Cc2ccc(Cl)cc2)CC1,1.0,-7.2,9.5,-4.8,947.9*[fluorescence artefact?],1
Cc1csc2ncc(C(=O)N3c4ccccc4CC3C)c(=O)n12 (configuration not stated),87.3*,2.3,4.9,-6.3,120.4,.
Nc1ccn([C@H]2O[C@H](COC(=O)C34CC5CC(CC(C5)C3)C4)[C@@H](O)[C@@H]2O)c(=O)n1,.,-1.5,.,.,.,.
Cc1nc2sccn2c1-c1nc(-c2cc3ccccc3o2)cs1,27.6,-1.1,7.2,61.5*,89.9,1.3
Cc1csc(NC(=O)CN(C)S(=O)(=O)c2cccc3cccnc23)n1,-8.8,8.8,5.2,-7.9,138.2,1.4
O=C(c1cc2ccccc2oc1=O)N(Cc1ccccc1)Cc1ccc2c(c1)OCO2,-4.1,5.1,10.4,-0.1,104.3,2.5*
Nc1nc(-c2ccco2)c(-c2ccco2)s1,53.9*,6.6,6.1,34.7,62.8,1.1
COC(=O)[C@@]1(Cc2ccc(F)cc2)[C@H]2c3cc(C(=O)N(C)C)n(CCc4ccc(O)c(O)c4)c3C[C@H]2CN1C(=O)c1ccccc1,.,.,.,.,.,1.1
COc1cc(C2SCCCCCCCCCCSC(c3ccc(O)c(OC)c3)SCCCCCCCCCCS2)ccc1O (configuration not stated),.,-10.0,.,.,.,.
O=C(NCc1cccnc1)C1c2ccccc2C(=O)N1Cc1ccco1 (configuration not stated),51.0*[fluorescence artefact?],11.9,8.2,0.1,92.7,1
CCSc1nc(O)c(C2OC(=O)c3c2ccc(OC)c3OC)c(=O)n1CC (configuration not stated),4.5,84.5*,3.6,8.4,100.9,1.1
Cc1ccc(NC(=O)c2ccc(-c3nn(C)c(=O)c4ccccc34)cc2)cc1,17.0,2.8,3.3,36.1,138.3,1.1
CCOCCCNC(=O)c1c[nH]c2ccc(S(=O)(=O)Nc3cccc(OC)c3)cc2c1=O,16.5,11.6,-2.8,52.9*,31.6,1
